Reference: PubChem BioAssay (EPA / NIEHS)
Values joined by “and” are separate entries in the source; they are usually repeats but may differ in a detail not shown here. Identical values can stand only once. Some structures have more than one record in an assay (separate samples or runs), and their calls can disagree. Active and inactive are the calls of the source. The calls were made as follows: active = hit-call score of the fitted dose curve at least 0.9, where 1 is the maximum; inactive = score below 0.9.

Tests used:
[1] = read-out: Monokine induced gamma interferon (MIG), CXCL9 (gene 4283); assay: BSK_hDFCGF_MIG: BioMAP Diversity Plus: hDFCGF Assay for Monokine induced gamma interferon (MIG) Biomarker Activity (AID 2283063); details: primary human foreskin fibroblasts; actives raise or lower the signal
Procedure, shortened: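 ELISA read-out of MIG from primary human dermal fibroblasts 24 h post-dosing. Gain or loss of signal fitted bidirectionally, DMSO as baseline.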

[2] = read-out: Matrix Metallopeptidase 1 (MMP1), MMP1 (gene 4312); assay: BSK_hDFCGF_MMP1: BioMAP Diversity Plus: hDFCGF Assay for Matrix Metallopeptidase 1 (MMP1) Biomarker Activity (AID 2283064); details: primary human foreskin fibroblasts; actives raise or lower the signal
Procedure, shortened: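 hDFCGF primary fibroblasts (human foreskin); chemical added; 24 h; MMP1 by ELISA; bidirectional fit vs DMSO.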

[3] = read-out: Vascular cell adhesion molecule 1 (VCAM1), VCAM1 (gene 7412); assay: BSK_hDFCGF_VCAM1: BioMAP Diversity Plus: hDFCGF Assay for Vascular cell adhesion molecule 1 (VCAM1) Biomarker Activity (AID 2283065); details: primary human foreskin fibroblasts; actives raise or lower the signal;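 as to AC50: VCAM-1 protein level quantified by ELISA after 24 h chemical exposure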
Procedure, shortened: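 Primary human foreskin fibroblasts (hDFCGF system) were dosed with chemical and VCAM-1 was measured by ELISA 24 h later. Bidirectional curve fitting used DMSO as negative control and activity baseline.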

[4] = read-out: Plasminogen activator inhibitor-1 (PAI1), SERPINE1 (gene 5054); assay: BSK_hDFCGF_PAI1: BioMAP Diversity Plus: hDFCGF Assay for Plasminogen activator inhibitor-1 (PAI1) Biomarker Activity (AID 2283066); details: primary human foreskin fibroblasts; actives raise or lower the signal
Procedure, shortened: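 Human foreskin fibroblasts in the hDFCGF system were dosed with compound for 24 h; PAI-1 was quantified by ELISA. Bidirectional curve fitting used DMSO as negative control and baseline.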

[5] = read-out: Interferon-gamma inducible Protein 10 (IP10), CXCL10 (gene 3627); assay: BSK_KF3CT_IP10: BioMAP Diversity Plus: KF3CT Assay for Interferon-gamma inducible Protein 10 (IP10) Biomarker Activity (AID 2283068); details: primary human keratinocytes with fibroblasts; actives raise or lower the signal
Procedure, shortened: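 ELISA read-out of IP-10 after 24 h chemical dosing of human skin primary co-culture (keratinocytes, foreskin fibroblasts). Gain or loss of signal relative to DMSO, bidirectional curve fit.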

[6] = BSK_KF3CT_SRB: Viability Assessment in the BioMAP Diversity Plus: KF3CT Assay (AID 2283069); details: primary human keratinocytes with fibroblasts;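 also: total protein by sulforhodamine B staining as a cytotoxicity measure; read 24 h after compound addition; fitted for both signal gain and loss against DMSO baseline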
Procedure, shortened: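 Keratinocytes co-cultured with foreskin fibroblasts (human primary); chemical added, 24 h; fix 10% TCA, stain 0.1% SRB, A560. Bidirectional fit vs DMSO.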

[7] = read-out: Interleukin-1 alpha (IL1a), IL1A (gene 3552); assay: BSK_KF3CT_IL1a: BioMAP Diversity Plus: KF3CT Assay for Interleukin-1 alpha (IL1a) Biomarker Activity (AID 2283070); details: primary human keratinocytes with fibroblasts; actives raise or lower the signal
Procedure, shortened: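 Chemicals were dosed onto co-cultured human keratinocytes and foreskin fibroblasts, IL-1a was quantified by ELISA at 24 h, and activity was fitted in both directions relative to DMSO controls.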

[8] = read-out: TIMP metallopeptidase inhibitor 2 (TIMP2), TIMP2 (gene 7077); assay: BSK_KF3CT_TIMP2: BioMAP Diversity Plus: KF3CT Assay for TIMP metallopeptidase inhibitor 2 (TIMP2) Biomarker Activity (AID 2283071); details: primary human keratinocytes with fibroblasts; actives raise or lower the signal
Procedure, shortened: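 Human primary keratinocyte/foreskin fibroblast co-culture dosed with chemical and sampled at 24 h. TIMP-2 levels quantified by ELISA; bidirectional fitting against DMSO negative control as baseline.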

[9] = read-out: Matrix Metallopeptidase 9 (MMP9), MMP9 (gene 4318); assay: BSK_KF3CT_MMP9: BioMAP Diversity Plus: KF3CT Assay for Matrix Metallopeptidase 9 (MMP9) Biomarker Activity (AID 2283074); details: primary human keratinocytes with fibroblasts; actives raise or lower the signal;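 as to AC50: MMP9 protein level quantified by ELISA in the co-culture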
Procedure, shortened: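 Human keratinocyte/foreskin fibroblast co-culture; compound added; 24 h; MMP-9 by ELISA; bidirectional fit vs DMSO baseline.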

[10] = read-out: urokinase plasminogen activator (uPA), PLAU (gene 5328); assay: BSK_KF3CT_uPA: BioMAP Diversity Plus: KF3CT Assay for urokinase plasminogen activator (uPA) Biomarker Activity (AID 2283075); details: primary human keratinocytes with fibroblasts; actives raise or lower the signal
Procedure, shortened: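 ELISA readout of uPA, analyzed for signal gain or loss relative to DMSO, from a human primary keratinocyte–foreskin fibroblast co-culture measured 24 h after chemical treatment.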

[11] = read-out: CD40, CD40 (gene 958); assay: BSK_LPS_CD40: BioMAP Diversity Plus: LPS Assay for CD40 Biomarker Activity (AID 2283076); details: primary human HUVEC with PBMC; actives raise or lower the signal
Procedure, shortened: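 Primary human umbilical vein endothelial cells co-cultured with peripheral blood mononuclear cells, LPS-stimulated, were dosed with chemical and read 24 h later. CD40 levels were measured by ELISA and fitted bidirectionally against DMSO as negative control and baseline.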

[12] = read-out: E-selectin (Homo sapiens) (UniProt P16581); assay: BSK_LPS_Eselectin: BioMAP Diversity Plus: LPS Assay for Eselectin Biomarker Activity (AID 2283077); details: primary human HUVEC with PBMC; actives raise or lower the signal
Procedure, shortened: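 Human umbilical vein endothelial cells co-cultured with peripheral blood mononuclear cells under LPS stimulation; E-selectin measured by ELISA 24 h after chemical dosing. Activity fitted bidirectionally against DMSO as negative control and baseline.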

[13] = read-out: Interleukin-8 (IL8), CXCL8 (gene 3576); assay: BSK_LPS_IL8: BioMAP Diversity Plus: LPS Assay for Interleukin-8 (IL8) Biomarker Activity (AID 2283078); details: primary human HUVEC with PBMC; actives raise or lower the signal
Procedure, shortened: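 Human umbilical vein endothelial cells co-cultured with PBMC were stimulated with LPS; IL-8 levels were measured by ELISA 24 h after chemical dosing. Activity was fitted bidirectionally against DMSO as negative control and baseline.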

[14] = BSK_LPS_SRB: Viability Assessment in the BioMAP Diversity Plus: LPS Assay (AID 2283079); details: primary human HUVEC with PBMC;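 also: total protein by sulforhodamine B absorbance as a cytotoxicity measure; measured one day after compound addition; fitted in both directions against DMSO so loss or gain of signal counts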
Procedure, shortened: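 Human umbilical vein endothelial cells co-cultured with PBMC (LPS system) were dosed for 24 h. Total protein was stained with 0.1% sulforhodamine B after 10% TCA fixation, read at 560 nm, and fitted bidirectionally against DMSO baseline.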

[15] = read-out: Monocyte Chemoattractant Protein-1 (MCP1), CCL2 (gene 6347); assay: BSK_LPS_MCP1: BioMAP Diversity Plus: LPS Assay for Monocyte Chemoattractant Protein-1 (MCP1) Biomarker Activity (AID 2283081); details: primary human HUVEC with PBMC; actives raise or lower the signal;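 as to AC50: secreted MCP-1 protein quantified by ELISA in culture supernatant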
Procedure, shortened: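 HUVEC plus PBMC co-culture (human primary cells, LPS system) exposed to test chemical for 24 h; MCP-1 measured by ELISA. Bidirectional curve fitting against DMSO baseline; parallel SRB total-protein staining flags overt cytotoxicity.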

[16] = BSK_LPS_PGE2: BioMAP Diversity Plus: LPS Assay for Prostaglandin E2 (PGE2) Biomarker Activity (AID 2283082); details: primary human HUVEC with PBMC; actives raise or lower the signal;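 as to AC50: secreted prostaglandin E2 measured by ELISA in LPS-stimulated co-culture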
Procedure, shortened: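 HUVEC plus PBMC co-culture stimulated with LPS; secreted PGE2 quantified by ELISA 24 h after chemical dosing. Activity fitted bidirectionally against DMSO as negative control and baseline; parallel SRB total-protein staining served as cytotoxicity check.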

[17] = read-out: Intercellular Adhesion Molecule 1 (ICAM1), ICAM1 (gene 3383); assay: BSK_KF3CT_ICAM1: BioMAP Diversity Plus: KF3CT Assay for Intercellular Adhesion Molecule 1 (ICAM1) Biomarker Activity (AID 2283067); details: primary human keratinocytes with fibroblasts; actives raise or lower the signal
Procedure, shortened: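 Human keratinocyte plus foreskin fibroblast primary co-culture was exposed to chemical for 24 h. ICAM-1 was then quantified by ELISA, and the data were fit bidirectionally against DMSO as the negative control and baseline.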

Measured: AC50

E-selectin (Homo sapiens), sequence (P16581 whole entry, looked up): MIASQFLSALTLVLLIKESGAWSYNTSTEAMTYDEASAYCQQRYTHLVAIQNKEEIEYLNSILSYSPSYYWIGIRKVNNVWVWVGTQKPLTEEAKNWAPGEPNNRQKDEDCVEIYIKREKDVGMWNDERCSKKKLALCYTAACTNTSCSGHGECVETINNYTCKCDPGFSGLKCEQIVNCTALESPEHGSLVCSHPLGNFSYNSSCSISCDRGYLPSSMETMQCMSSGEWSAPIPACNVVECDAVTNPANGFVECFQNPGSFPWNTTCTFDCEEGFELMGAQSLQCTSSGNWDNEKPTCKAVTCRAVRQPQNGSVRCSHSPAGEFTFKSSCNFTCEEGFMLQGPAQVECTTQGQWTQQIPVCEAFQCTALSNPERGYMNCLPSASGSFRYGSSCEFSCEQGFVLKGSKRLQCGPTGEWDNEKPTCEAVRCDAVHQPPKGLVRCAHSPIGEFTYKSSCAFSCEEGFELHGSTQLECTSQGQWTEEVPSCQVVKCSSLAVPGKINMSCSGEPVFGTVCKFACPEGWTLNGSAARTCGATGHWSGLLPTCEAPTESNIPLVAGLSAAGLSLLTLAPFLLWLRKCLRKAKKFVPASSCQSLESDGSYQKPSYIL

C[C@@H]1C[C@H]2[C@@H]3CCC4=CC(=O)C=C[C@]4(C)[C@@]3(F)[C@@H](O)C[C@]2(C)[C@@]1(O)C(=O)COP(=O)(O)O
inactive: [1] | [2] | [3] | [4] | [5] | [6] | [7] | [8] | [9] | [10] | [11] | [12] | [13] | [14] | [15] | [16]
active: [2] 1.42 µM and 386 nM | [3] 8.68 µM | [16] 9.37 µM and 3.63 µM

CCCCCCCC(=O)O
inactive: [1] | [2] | [3] | [4] | [17] | [5] | [6] | [7] | [8] | [9] | [10] | [11] | [12] | [13] | [14] | [15] | [16]

CCC(=C(c1ccc(O)cc1)c1ccc(OCCN(C)C)cc1)c1ccccc1
active: [1] 13.7 µM | [2] 10.7 µM | [3] 10.7 µM | [4] 7.53 µM | [17] 12.3 µM | [5] 10.4 µM | [6] 8.81 µM | [7] 9.91 µM | [8] 10.5 µM | [9] 8.87 µM | [10] 11.8 µM | [11] 7.71 µM | [12] 19.8 µM | [13] 13.3 µM | [14] 9.13 µM | [15] 9.72 µM | [16] 19.8 µM
